D2 PAM-1 – positively modulates the human D2 dopamine receptor allosterically. AID 485347. HEK293 T-REx D2, calcium flux, EC20 dopamine potentiation. potentiation, % at 10 µM. P14416. 340,000 tested, 0.34% active;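 active means potentiation over 3 SD above the plate norm, cut at about 30% in these data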; further: 0% is about no effect
Target sequence (P14416 whole entry, looked up): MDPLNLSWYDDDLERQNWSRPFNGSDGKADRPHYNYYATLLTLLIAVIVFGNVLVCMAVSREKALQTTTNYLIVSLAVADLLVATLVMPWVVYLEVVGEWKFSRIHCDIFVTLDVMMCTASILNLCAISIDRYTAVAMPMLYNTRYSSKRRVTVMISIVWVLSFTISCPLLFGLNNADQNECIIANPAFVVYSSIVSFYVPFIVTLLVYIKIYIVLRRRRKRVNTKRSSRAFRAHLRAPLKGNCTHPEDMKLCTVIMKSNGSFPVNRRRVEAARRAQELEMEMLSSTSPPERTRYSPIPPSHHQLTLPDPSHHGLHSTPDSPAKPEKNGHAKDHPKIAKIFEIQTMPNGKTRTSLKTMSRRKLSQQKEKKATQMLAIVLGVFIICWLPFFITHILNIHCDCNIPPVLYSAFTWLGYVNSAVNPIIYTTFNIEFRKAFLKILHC
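Calcium flux readout, no-wash dye, 1 read/s. Inducible HEK293 Trex D2 line, overnight 30 C. Compound alone 180 s (agonist flags), then EC20 dopamine, another 180 s to score potentiation.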
D2 antag – antagonists of human D2 dopamine receptor; P14416; inhibition, % at 10 µM; 340,000 tested, 2% active; HEK293 TREx D2 cells, calcium flux, dopamine EC80; in the data active means inhibition above about 30%; inactive means below that, where a call was filed; further: 0% is about no effect
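Calcium mobilization kinetics were recorded at 1 s intervals in tetracycline-induced HEK293 T-REx D2 cells, first for 180 s after compound addition and then 180 s after EC80 dopamine.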
D2 PAM-2 – potentiates the human D2 dopamine receptor allosterically | potentiation, % (test concentration not listed) | P14416 | AID 624464 | DiscoveRx D2 beta-arrestin cells, luminescence, 90 min; 100% = 57 uM dopamine signal | 360,000 tested, 0.23% active; in the data active means potentiation above about 50%; inconclusive means mostly about 30% to 49%
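PathHunter D2 cells, attached overnight at 37 deg C, received compound in DMSO plus dopamine at EC20 (50 nM final) for 90 min at 37 deg C. Beta-arrestin recruitment was read as luminescence after 1 h with detection reagent at ambient temperature.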
D2 ag-1 – human D2 receptor agonism in beta-arrestin assay; P14416; activation, % (no concentration beside the values); 360,000 tested, 0.084% active; DiscoveRx PathHunter D2 beta-arrestin, luminescence, 90 min; 100% = 57 uM dopamine signal; AID 624465; in the data active means activation above about 40%; inconclusive means between about 15% and that limit
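Agonist mode: compounds alone added to overnight-plated D2 PathHunter cells for 90 min at 37 C, with 57 uM final dopamine (EC100) defining full response. Beta-arrestin recruitment detected by chemiluminescent reagent, read after 1 h at ambient temperature.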
D2 ag-2 – agonists of human D2 dopamine receptor. HEK293 T-REx D2 cells, calcium flux agonist mode. P14416. AID 485358. 340,000 tested, 0.53% active. activation, % at 2 µM;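 active means activation over 3 SD above normal in the single-dose calcium agonist read, cut at about 30% in these data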; further: 0% is about no effect
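Tetracycline-induced HEK293 Trex cells with D2 receptor force-coupled to calcium signaling, plated overnight at 30 C and loaded with no-wash calcium dye. Calcium flux read kinetically for 180 s after compound addition; responses flag agonists.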
* hit, by the source's call; ? = inconclusive; · = not tested or not shown. Hits are enriched below; roughly 2.4% of the tested compounds scored in any of these assays.

SMILES	D2 PAM-1	D2 antag	D2 PAM-2	D2 ag-1	D2 ag-2
COCCn1c(=S)[nH]c2cc(C(=O)NCCCN3CCOCC3)ccc2c1=O	12	-6	-5	-1	1
O=c1cc(-c2ccco2)nc(SCc2cccc(Cl)c2)[nH]1	0	-1	54*	5	0
Cc1ccccc1-c1noc(-c2ccc(NCc3ccco3)c([N+](=O)[O-])c2)n1	0	·	·	·	0
N/C(=N\OC(=O)c1ccc(Cl)cc1)c1ccc(Cl)cc1	0	-19	86*	?	0
CCc1ccc(NC(=O)Cn2c(=O)n(CC3CCCO3)c(=O)c3cc(OC)c(OC)cc32)cc1 (configuration not stated)	4	·	·	·	·
CN(C)c1ccc(N=Cc2nc(-c3ccccc3)oc2O)cc1	·	·	16	-1	·
COc1ccc(C(=O)Nc2nnc(SCc3cc(=O)n4cccc(C)c4n3)s2)cc1	12	·	·	·	0
CCOc1ccc(C(=O)Nc2nnc(S(=O)(=O)N(CC)c3ccccc3C)s2)cc1	3	·	·	·	0
COCCn1c(C)cc(C(=O)Cn2nc(C(=O)O)c3ccccc3c2=O)c1C	-1	32*	-8	3	1
CCCCn1c(NC(=O)c2ccccc2)c(C#N)c2nc3ccccc3nc21	0	38*	2	0	7
COc1ccc(-c2nc(SCC(=O)Nc3cccc(C(C)=O)c3)n[nH]2)cc1	8	·	·	·	-1
CCC1CCCCN1CCCNC(=O)CSc1nc2nc(C)c(Cc3ccccc3Cl)c(C)n2n1 (configuration not stated)	31*	-6	-17	-5	0
Cc1ccc2c(c1)C1(C(=O)N2C)N2CC3(C)CN1CC(C)(C2)C3=O (configuration not stated)	33*	-3	-2	-2	1
COc1ccc(C(=O)NNC(=O)COc2ccc(Cl)cc2C)cc1S(=O)(=O)N1CCOCC1	-2	33*	-12	-2	0
O=C(Nc1ccccc1)/C(=C/c1ccc(O)cc1)NC(=O)c1ccco1	8	-2	-1	4	0
O=C(c1ccc(CN2CCc3ccccc3C2)cc1)N1CCCCC1	-20	35*	-37	-2	14
C=CCN(CC=C)CCOc1ccccc1F	13	-2	-3	-1	-1
O=C(NCCNC1CCC(c2ccccc2)CC1)c1ccc(F)cc1 (configuration not stated)	-24	85*	-18	-9	3
COc1ccc(-c2cc(C(F)F)n3ncc(C(=O)N4CCN5CCCC5C4)c3n2)cc1 (configuration not stated)	0	52*	-37	-1	0
Cc1ccc(N2CCN(CC(O)COC3CCCCC3)CC2)cc1 (configuration not stated)	-26	63*	-16	-3	0
Cc1n[nH]c(C)c1N1C(=O)c2cccc3c(N4CCCCCC4)ccc(c23)C1=O	3	20	-8	1	84*
Cc1ccccc1C(=O)N1CCN(CCc2ccccn2)CC1	-6	·	·	·	1
Cc1c(O)c(CN2CCCCC2)cc2c1oc(=O)c1ccccc12	-13	66*	-52	-2	-1
CCOc1ccccc1NC(=O)c1nn(-c2ccc(C)cc2)c(=O)n(C)c1=O	-1	·	·	·	0
CCc1nnc(NC(=O)CN2CCN(c3nc(-c4ccccc4)cs3)CC2)s1	-1	32*	1	3	0
SMILES	D2 PAM-1	D2 antag	D2 PAM-2	D2 ag-1	D2 ag-2
CCOc1ccc(S(=O)(=O)NCC(c2ccc(N(C)C)cc2)N2CCCC2)cc1 (configuration not stated)	2	·	·	·	-4
COC(=O)C(CC(C)C)N1CCC(=O)c2ccccc2S1(=O)=O (configuration not stated)	8	52*	-7	0	-1
Cc1ccc(C(=O)COC(=O)CSc2cccc3cccnc23)c(C)c1	·	·	57*	-5	·
C/C(=N\OC(=O)c1ccccc1F)c1nccs1	41*	-6	6	-1	0
N/C(Cc1ccc(Cl)c(Cl)c1)=N\OC(=O)c1cccs1	-3	-18	81*	15	1
COc1ccc2cc3cc(C(=O)Nc4ccccc4C)oc3nc2c1	-1	·	·	·	1
Cc1ccc([N+](=O)[O-])cc1NC(=O)C1CCCC1	-1	0	-12	-1	2
COc1ccc(C2=NN(C(=O)CSc3nc(=O)n4cc(C)ccc4n3)C(c3ccc(C)cc3)C2)cc1 (configuration not stated)	-6	41*	-13	6	0
COc1ccc(OC)c(-n2c(-c3cccc(O)c3)n[nH]c2=S)c1	36*	12	16	0	0
O=C1CCSc2ccc(S(=O)(=O)Nc3ccc(Cl)c(C(F)(F)F)c3)cc2N1	-2	·	·	·	-1
Cc1cc(Br)ccc1NC(=O)CNC(=O)CNc1cccc([N+](=O)[O-])c1	-11	31*	-28	0	0
O=C(CSc1nc(O)c(Cc2ccccc2)c(=O)[nH]1)N1CCOCC1	-7	1	-1	-4	14
CCOC(=O)C1CCC(CN(Cc2c(Cl)cccc2Cl)S(=O)(=O)c2ccc(F)c(C)c2)CC1 (configuration not stated)	11	·	·	·	0
Cc1ccc(-c2cn(-c3ccc(Cl)cc3)c(S(=O)(=O)CC(=O)Nc3ccccc3)n2)cc1	-4	·	·	·	1
c1ccc(-c2ccccc2OCCOCCN2CCNCC2)cc1	-25	-30	-14	-2	1
CCCOc1ccccc1-c1nc(SCC(=O)c2ccccc2)n[nH]1	·	·	·	·	0
O=C(Nc1ccccc1)/C(=C\c1ccc2c(c1)OCO2)NC(=O)c1ccco1	-8	30*	-2	0	-1
Cc1ccccc1NC(=O)CN(c1ccc(Cl)cc1Cl)S(=O)(=O)c1ccccc1	3	·	·	·	0
COc1cc(NC(=O)C2CCCN(S(=O)(=O)c3cn(C)cn3)C2)cc(OC)c1 (configuration not stated)	0	·	·	·	·
O=C(c1ccc2c(=O)n(CCc3ccccc3)c(=O)[nH]c2c1)N1CCN(c2ccccc2)CC1	30*	-4	-1	-3	4
Cc1ccc(OCCCCN2CCC(C)CC2)c(Br)c1	-21	107*	-39	-8	0
Cc1ccc(C)c(OCCN2C(=O)NC3(CCc4ccccc4C3)C2=O)c1 (configuration not stated)	-3	33*	-27	-4	1
CCOC(=O)c1cc(-c2ccccc2)n(CC(=O)NCc2ccccc2OC)c1C	0	·	·	·	0
CCOCc1nnc(NC(=O)c2ccc(OC)cc2)s1	-7	33*	-5	2	1
O=C(CC1C(=O)N(c2ccc(F)cc2)C(=O)N1Cc1ccc2c(c1)OCO2)Nc1ccc(Cl)cc1 (configuration not stated)	-22	·	·	·	1
O=c1cc(-c2ccc(O)cc2)oc2ccc(O)cc12	-7	37*	11	-1	0

From PubChem
